{"source": "the supplement of paper PMC6555819"}
{"tested_on": "RXRa DBDmut IVT, anti-RXR (DBD mutation: RXRa K156A/R161A, NR concentration 90 nM)", "assay": "PBM binding z-score (relative to random genomic background probes); higher = stronger binding; sequences stand for … in GC…GCGATTGACAGCGTAGAATGAAGG", "method_in_brief": "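Custom Agilent 4×180K protein-binding microarrays carried double-stranded probes, each with a 34-nt variable region. These regions held direct-repeat seeds, single-nucleotide variants, half-site ablations and random human genomic background sequences. Ligand-free nuclear receptor dimers were incubated on the arrays for 1 h, antibodies against each partner (one per run) detected binding, and scanned fluorescence was regression-normalized. Binding z-scores take the random background probes as reference.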"}
{"sequence": "TGGAGTAGGTTACGGGGGCATTCAGGGATGAAGA", "PBM binding z-score": 2.16}
{"sequence": "CGTCCAAGGTCAGAGAGGTCAGTGTATGCCGAGT", "PBM binding z-score": 3.28}
{"sequence": "CCTACTGGGCCACGAAAGGTGATTGATTCAGTGA", "PBM binding z-score": -0.663}
{"sequence": "ATATGTAGGTTAGGGTCATTAAGAAAGTAGGGAA", "PBM binding z-score": 2.22}
{"sequence": "ATATGTAGGTAAGGGTCATTCAGAAAGTAGGGAA", "PBM binding z-score": 2.15}
{"sequence": "ATATGTAGGTTAGGGTAATTCAGAAAGTAGGGAA", "PBM binding z-score": 0.835}
{"sequence": "AGTCCAAGTTCACTAGGTAACGTAAGATTCAGCT", "PBM binding z-score": 4.3}
{"sequence": "TCTCGGAGGACACGAAAAGTCAGAGCTCGACATC", "PBM binding z-score": 1.08}
{"sequence": "ATATGTAGGTTAGGGTTATTCAGAAAGTAGGGAA", "PBM binding z-score": 1.06}
{"sequence": "CGAACTAGGTCACCAAGACAGTGAAGAGGTTGGA", "PBM binding z-score": 1.29}
{"sequence": "CTATGTAAGTTAAGGGGGTCATTCAGTTTGAAAG", "PBM binding z-score": 3.07}
{"sequence": "CAAACTAGGTCAAGGGGTCAAAGTCCGCTTCCCG", "PBM binding z-score": 2.98}
{"sequence": "CGCACTAGGTCACCAGGACAGTGAAGAGGTTGGA", "PBM binding z-score": 1.09}
{"sequence": "CGACCTAGGTCACCAGGACAGTGAAGAGGTTGGA", "PBM binding z-score": 1.6}
{"sequence": "CAAACTAGGTCACGAAAGGTCAACGTCGAATGAC", "PBM binding z-score": 2.47}
{"sequence": "TATACAGGATCAAAGGCCAGAGTACGAATGTCGA", "PBM binding z-score": -0.32}
{"sequence": "ATATGTAGGTTCCATCCGGGTCATTCAGGCTATG", "PBM binding z-score": 0.91}
{"sequence": "CGAACTAGGTCACTAGGACAGTGAAGAGGTTGGA", "PBM binding z-score": 1.22}
{"sequence": "CAAACTAGGTCACCGGGAGGTCAAAGTCCGCATG", "PBM binding z-score": 2.07}
{"sequence": "GCTGCTAGGTCAGGTTGGTCAACTAACGGGTACG", "PBM binding z-score": 0.438}
{"sequence": "CCGAGTAGGTTACGACGGGGCATTCAGTGCGAAT", "PBM binding z-score": -0.202}
{"sequence": "CCGAGTAGGTTACGAGGGGGCATTCGGTGCGAAT", "PBM binding z-score": 0.865}
